# Inconclusive results are not listed. The source made the active and inactive calls. Calls follow the shape of the dose curve; as a rule, active = well fitted cell-killing curve with a large enough effect; inconclusive = small, poorly fitted or top-dose-only effect, or effect the other way; inactive = flat fitted curve, though single readings scatter.
# Test system: CAOV3
# Experiment: Primary qHTS to identify gynecologic anti-cancer compounds using libraries of approved drugs and bioactive compounds (AID 1345084); also: nearly all actives have a fitted effect of over 55% in size
# Conditions: Gynecologic cancer cell panel viability, ATPlite luminescence, 48 h; series mostly up to 57.5 µM; activity change, negative = cytotoxicity: at the top concentration
# Description: National Center for Advancing Translational Sciences [NCATS] Assay Overview: Chemotherapeutic drug responses vary from cancer to cancer and from patient to patient. These variations could be caused by a number of factors including patient genomic background, tumor mutations, tumor heterogeneity, and aspects of drug treatment. Chemotherapeutic drug resistance is also a common issue and can lead to ineffective treatment and patient death. Here we have profiled the cell killing effects of thousands of compounds to characterize the responses in three gynecological cancers, identify cancer-selective compounds, and understand the diversity of responses to these compounds from pan-cancer suppressors to single cell line selective compounds. In this assay, we screened a 7,914 compound drug library that included approved drug and bioactive compounds in six ovarian, three cervical, and […] placental cancer cell lines using the ATPlite assay for cell viability. […] The cervical cancer cell lines included HeLa, Ca Ski, and C-33 A. The placental cancer cell lines included JEG-3. HEK 293T cells were used as the control cell line to determine the selectivity index. ATPlite is a luminescence based assay reliant on the conversion of a luciferase substrate to light in the presence of ATP. As a cytotoxic compound will suppress growth and decrease the number of cells, the concentration of ATP will decrease, and less light signal will be detected in the well.
# Assay Protocol Summary: 1,000 cells in 4 uL of media were dispensed into white, solid bottom 1536-well plates using a Multidrop Combi (Thermo Scientific). The Assay plates were incubated for 16 hours at 37 C with 5% CO2 in assay plates, followed by the addition of 23 nL of DMSO or drug dissolved in DMSO. Each compound was assayed in five concentrations (0.092, 0.46, 2.3, 11.5, and 57.5 uM), using the automated Wako 1536 Pin Tool workstation and incubated at 37 C with 5% CO2 48 hours. 4 uL of ATPlite, the ATP monitoring reagent, was then added to the each well of the assay plates using the Multidrop Combi reagent dispenser followed by incubation for 15 minutes at room temperature. The resulting luminescence was measured using the ViewLux plate reader.
# % is scaled to controls: 0 for no effect and ±100 for the full control effect.
row,Compound,"activity change, negative = cytotoxicity"
1,Cc1nc2ccccc2c(-c2ccc3c4c(ccnc24)CCO3)c1[C@H](OC(C)(C)C)C(=O)O,21.1% (inactive)
2,COC(=O)c1c(CC=C(C)C)c(OC2OC(CO)C(O)C(O)C2O)c2ccccc2c1OC1OC(CO)C(O)C(O)C1O (stereo not given),-4.87% [at 25.3 µM] (inactive)
3,COc1ccc2c(c1)N1C(=O)C[C@@]34C=CC[N@+]5([O-])CC[C@H]2[C@H](CC3)[C@@]145,-1.93% [at 38.5 µM] (inactive)
4,O=C(O)c1cccc(C(=O)CCC2OC(n3cnc4c(=O)[nH]cnc43)C(O)C2O)c1 (stereo not given),-0.117% [at 25.3 µM] (inactive)
5,Cc1ccc(-c2c(-c3nn(C)c4ncnc(N5CCC(N6CCCCC6)C5)c34)cnn2C)cc1 (stereo not given),-5.83% (inactive)
6,CC(=O)O[C@@H]1[C@@H](O)[C@H](C)O[C@@H](O[C@H]2[C@@H]3C=CO[C@@H](O[C@@H]4O[C@H](CO)[C@@H](O)[C@H](O)[C@H]4OC(C)=O)[C@@H]3[C@@]3(CO)O[C@@H]23)[C@@H]1OC(=O)/C=C/c1ccc(O)cc1,12.1% [at 25.3 µM] (inactive)
7,CC1CCC2(C(=O)O)CCC3(C)C(=CCC4C5(C)CCC(O)C(C)(C(=O)O)C5CCC43C)C2C1(C)O (stereo not given),0.83% [at 25.3 µM] (inactive)
8,C[C@@H]1O[C@@H](O[C@@H]2[C@@H](O)[C@H](O[C@@H]3[C@@H](O)[C@@H](O)[C@H](O[C@H]4[C@H](OC(=O)[C@]56CCC(C)(C)C[C@H]5C5=CCC7[C@@]8(C)C[C@H](O)[C@H](O[C@@H]9O[C@H](C(=O)O)[C@@H](O)[C@H](O)[C@H]9O)[C@@](C)(CO)C8[C@H](O)C[C@@]7(C)[C@]5(C)C[C@H]6O)O[C@@H](CO)[C@@H]4O)O[C@H]3C)OC[C@H]2O)[C@H](O)[C@H](O)[C@H]1O (stereo not given in full),-1.08% [at 6.55 µM] (inactive)
9,CC1(CO)CCCC2(C)C1C(OC(=O)c1ccccc1)CC1C(=O)OCC12O (stereo not given),6.16% [at 38.5 µM] (inactive)
10,COc1ccccc1CN[C@H]1CCCN[C@H]1c1ccccc1,16% (inactive)
11,CCCC(C(=O)O)c1c(C)nc2ccc(Cl)cc2c1-c1ccccc1 (stereo not given),-2.43% (inactive)
12,CC(C)(CC(=O)N1CCCC1)NCC(=O)N1C[C@@H](F)C[C@H]1C#N,17.6% (inactive)
13,C=C(C)[C@@H]1CC[C@]2(C)CC[C@]3(C)C(CCC4[C@@]5(C)CC[C@H](O)C(C)(C)C5CC[C@]43C)C12 (stereo not given in full),0.624% [at 25.3 µM] (inactive)
14,O=C(O)CCc1ccc(NCc2cccc3c2CCCN3CCOc2ccccc2)cc1F,-6.12% (inactive)
15,CC(NC(=O)CC(=O)O)C(=O)Nc1ccccc1C(N)=O (stereo not given),-0.533% (inactive)
16,CC(=O)OC/C(=C/C(=O)O)CC[C@@H]1C(CO)=CC[C@@H]2C(C)(C)CCC[C@@]12C,11.4% [at 38.5 µM] (inactive)
17,C[C@]1(C2CCCC2)Cc2cc(OCC(=O)O)c(Cl)c(Cl)c2C1=O,5.05% (inactive)
18,O=C(Nc1ccn(Cc2c(F)cccc2C(F)(F)F)n1)c1c(F)cccc1F,17% [at 11.6 µM] (inactive)
19,CCCCCOC(=O)Nc1nc(=O)n(C2O[C@H](C)[C@@H](O)[C@H]2O)cc1F (stereo not given in full),-1.12% (inactive)
20,CC1(C)C[C@@H]2[C@H](C1)[C@@]1(C)C[C@]13C(O)OC[C@]3(O)[C@H]2O (stereo not given in full),-0.32% (inactive)

row,Compound,"activity change, negative = cytotoxicity"
1,CC1C2=CC(=O)OC2(O)CC2C1C(O)CC1C(C)(CO)CCCC21C (stereo not given),-10.3% [at 38.5 µM] (inactive)
2,O=C(N[C@@H]1CC[C@@H](c2cccc(F)c2F)CN(CC(F)(F)F)C1=O)N1CCC(n2c(=O)[nH]c3ncccc32)CC1,-2.14% (inactive)
3,C=C1C(O)C(O)C2(CC3C(C)=CCC4C(C)(C(=O)O)CCCC34C)OC2C1O (stereo not given),-1.73% [at 38.5 µM] (inactive)
4,CCC(C)C(=O)O[C@H]1C[C@](C)(O)[C@]23OC(C)(C)[C@H](C[C@H](OC(=O)c4ccccc4)[C@]2(COC(C)=O)[C@H]1OC(=O)C(C)CC)[C@H]3OC(C)=O (stereo not given in full),15.3% [at 25.3 µM] (inactive)
5,CC(C)c1ccc2c(c1)C(O)CC1C(C)(CO)CCCC21C (stereo not given),3.66% (inactive)
6,C=C1C[C@]23C[C@@]1(O)CC[C@H]2[C@@]12C=C[C@H](O)[C@@](C)(C(=O)O1)[C@H]2[C@@H]3C(=O)O,-4.23% [at 38.5 µM] (inactive)
7,CC(C)=CCC[C@](C)(O[C@@H]1O[C@H](CO[C@@H]2O[C@@H](CO)[C@H](O)[C@H]2O)[C@@H](O)[C@H](O)[C@H]1O)[C@H]1CC[C@]2(C)[C@@H]1[C@H](O)C[C@@H]1[C@@]3(C)CC[C@H](O[C@@H]4O[C@H](CO)[C@@H](O)[C@H](O)[C@H]4O[C@@H]4O[C@H](CO)[C@@H](O)[C@H](O)[C@H]4O)C(C)(C)[C@@H]3CC[C@]12C,8.05% [at 25.3 µM] (inactive)
8,C=C1CC23CC1CCC2C12OC(=O)C(C)(C(O)C(O)C1O)C2C3C(=O)O (stereo not given),6.57% [at 38.5 µM] (inactive)
9,Fc1cccc(CN(C2=NCCN2)c2c(Cl)cccc2Cl)c1,-0.234% (inactive)
10,O=C(Nc1ccc(N2CCC(C(=O)N3CCOCC3)CC2)cc1)c1cnc(Oc2ccccc2)nc1,19.2% (inactive)
11,C=C(COC(=O)CC(C)C)C1Cc2cc(C(C)=O)ccc2O1 (stereo not given),2.52% (inactive)
12,C[C@@H]1O[C@@H](O[C@H]2[C@H](O[C@H]3[C@H](O[C@H]4CC[C@@]5(C)C(CC[C@]6(C)C5CC=C5[C@@H]7CC(C)(C)C[C@@H](O)[C@]7(C)CC[C@]56C)[C@@]4(C)CO)O[C@H](C(=O)O)[C@@H](O)[C@@H]3O)O[C@H](CO)[C@H](O)[C@@H]2O)[C@H](O)[C@H](O)[C@H]1O (stereo not given in full),6.93% [at 11.6 µM] (inactive)
13,COc1ccc(/C=C/C(=O)O[C@@H]2[C@@H](OC(C)=O)[C@@H](OC(C)=O)[C@H](O[C@H]3[C@@H]4C=CO[C@@H](O[C@@H]5O[C@H](CO)[C@@H](O)[C@H](O)[C@H]5O)[C@@H]4[C@@]4(CO)O[C@@H]34)O[C@H]2C)cc1,-2.8% [at 25.3 µM] (inactive)
14,CC(C)CC(=O)NCCn1cc(C(=O)O)c(=O)cc1C(O)c1ccccc1 (stereo not given),0.634% [at 38.5 µM] (inactive)
15,CC(=O)/C=C/C1(O)C(C)=CC(=O)CC1(C)C (stereo not given),-0.494% (inactive)
16,CC(=O)OC1C(O)/C(C)=C\C2C(OC(=O)c3ccccc3)C(C)CC2(OC(C)=O)C(OC(C)=O)C(C)/C=C/C(C)(C)C1OC(C)=O (stereo not given),-0.955% [at 25.3 µM] (inactive)
17,CC(C)[C@@H](C(=O)O)N1Cc2c(cc(O)c3c2O[C@]2(C3)[C@H](C)CCC3C(C)(C)[C@H](O)[C@H](O)C[C@@]32C)C1=O (stereo not given in full),1.66% [at 25.3 µM] (inactive)
18,COC(=O)C1=CO[C@@H](O[C@@H]2O[C@H](CO)[C@@H](O)[C@H](O)[C@H]2O)C2C1CC(O)C2C (stereo not given in full),-0.0158% [at 38.5 µM] (inactive)
19,C/C=C(\C)C(=O)OCC1OC(OCC2OC(OC3(CO)OC(CO)C(O)C3O)C(O)C(O)C2O)C(O)C(O)C1O (stereo not given),2.61% [at 25.3 µM] (inactive)
20,C[C@@H]1C[C@@H](O)[C@@]23CO[C@]2(CO)CCC[C@@H]3[C@@]12C[C@@H](c1ccoc1)OC2=O,-10.1% [at 38.5 µM] (inactive)
